Sfp PPTase inh: Sfp phosphopantetheinyl transferase inhibition; Q9F4F7; Biochemical Sfp PPTase activity, qHTS; Potency, µM, for the others: largest response in the series, negative = inhibition, actives largely listed as inhibitors; 310,000 compounds, 3.5% hits; AID 1490;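 further: the enzyme is Sfp with the accession as filed and its product quenches rhodamine fluorescence; 0% = enzyme reaction without inhibitor and -100% = no enzyme wells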
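Fluorescence-quenching assay with 15 nM Sfp, 5 uM rhodamine-CoA and 12.5 uM BHQ-2-labelled ybbR peptide in pH 7.6 Hepes/MgCl2 buffer. Enzyme was pre-incubated with compound for 15 min at room temperature. Rate was taken from the 30-min fluorescence change (525/598 nm).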
BAZ2B block: BAZ2B (human) inhibition; AID 504333; Q9UIF8; AlphaScreen BAZ2B-H3K14Ac peptide displacement; 360,000 compounds, 4.4% hits; Potency, µM (doses to about 114 µM), for inactives: at the highest dose activity change, negative = inhibition, most hits filed as inhibitors; further: on the % scale 0 is the no-effect control and ±100 the full control effect; nearly all actives have a fitted effect of over 60% in size
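AlphaScreen displacement: compounds (up to 110uM) incubated 30 min at room temperature with a preformed 50 nM BAZ2B/50 nM biotinylated H3K14Ac peptide complex in PBS pH 7.4 with Tween-20. Donor and acceptor beads at 10 ug/mL final added, 20 min light-protected before reading.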
G9a block: inhibitors of human histone lysine methyltransferase G9a; G9a H3K9 monomethylation, AlphaScreen, 2 h; Q96KQ7; Potency, µM (doses to about 102 µM), for the others: at the top dose activity, negative = inhibition, most hits filed as inhibitors; 350,000 compounds, 8.8% hits; further: on the % scale 0 is the no-effect control and ±100 the full control effect; nearly all actives have a fitted effect of over 75% in size
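G9a (20 nM) preincubated 15 min RT with compounds, then 500 nM biotinylated H3K9 peptide and 20 uM SAM added; 2 h RT reaction. Monomethyl-H3K9 product detected by AlphaScreen with anti-H3K9me1 antibody, streptavidin donor and anti-rabbit IgG acceptor beads.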
HP1b chromo inh: blocks HP1-beta chromodomain binding to methylated histone tails. Potency, µM (doses to about 114 µM), inactives show at the highest dose activity change, negative = inhibition, most hits filed as inhibitors. AlphaScreen HP1-beta / biotin-H3K9me3 peptide binding. 390,000 compounds, 0.56% hits. P83916; further: nearly all actives have a fitted effect of over 70% in size
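HP1-beta protein (50 nM final) preincubated 30 min at room temperature with biotinylated H3(1-18)K9me3 peptide (50 nM) in PBS pH 7.4, 0.01% Tween-20, then compound added for 30 min. AlphaScreen streptavidin donor/nickel chelate acceptor beads (10 ug/mL final), 30 min dark, luminescence read.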
PLK1 PBD inh: PLK1 (human) polo-box domain binding inhibition. P53350. Plk1 PBD binding of FITC phosphopeptide, fluorescence polarization. Potency, µM, inactives show max response, negative = inhibition, most hits filed as inhibitors. 360,000 compounds, 2.8% hits; further: series mostly up to about 57 µM; on the % scale 0 is the no-effect control and ±100 the full control effect; nearly all actives have a fitted effect of over 65% in size
JMJD2A Tudor inh: inhibitors of human JMJD2A Tudor domain | AlphaScreen JMJD2A-Tudor / H3K4me3 peptide binding | 390,000 compounds, 4.4% hits | Potency, µM (titrated, usually from 114 µM), inactives show at the highest dose activity change, negative = inhibition, actives largely listed as inhibitors | O75164; further: on the % scale 0 is the no-effect control and ±100 the full control effect; nearly all actives have a fitted effect of over 50% in size
* hit, by the source's call; ? = inconclusive; . = no result given; ! = a repeat was not active; [ ] = another dose, or the depositor's remark. This is a sample that favours compounds with a hit; in the whole collection about 12% have one here. The call rests on the fitted dose curve; in most records, active means well fitted curve in the direction sought with a large enough effect; inconclusive means small, poorly fitted or top-dose-only effect, or another doubt; inactive means no such curve, though single readings can be large; an effect the other way counts as inactive or inconclusive. Potency means the concentration at half of the fitted maximal effect.

SMILES	Sfp PPTase inh	BAZ2B block	G9a block	HP1b chromo inh	PLK1 PBD inh	JMJD2A Tudor inh
Cn1c(-c2sccc2OCc2ccccc2)n[nH]c1=S	12.9%	56.2µM*	2.82µM*	?	-7.5%	3.16µM*
O=C(c1ccc(-n2cccn2)cc1)N1CCc2c([nH]c3ccccc23)C1c1ccccn1 (configuration not stated)	-9.1%	?	?	9.8%	-12.5%	?
CCOc1ccc(CCNC(=O)C2CCCN(S(=O)(=O)N(C)c3ccc(F)cc3)C2)cc1 (configuration not stated)	.	-10.3%	-23.9%[59 µM]	24.9%	.	-13.2%
CN(C)[C@H]1C(=O)C(C(=O)NCN2CCCC2)=C(O)[C@]2(O)C(=O)C3=C(O)c4c(O)cccc4[C@](C)(O)[C@H]3C[C@H]12	?	.	1.58µM*	.	.	.
COc1ccc(N2CCN(CC(=O)Nc3cccc(S(=O)(=O)N4CCOCC4)c3)CC2)cc1	-9.2%	35.5µM*	14.1µM*	-65.3%	-6.6%	7.94µM*
O=[N+]([O-])c1cccc2c(S(=O)(=O)N3CCCCC3)cccc12	-3.0%	70.8µM*	56.2µM*	?	-8.1%	?
O=C1NCCN(CC2CCN(CCc3ccc(Cl)c(Cl)c3)CC2)C1=O	.	.	.	-25.0%	-2.9%	79.4µM*
O=[N+]([O-])c1c(Nc2ccc(O)cc2)cc(Cl)c2nonc12	50.1µM*	?	31.6µM*	-15.7%	1.68µM*	?
Cc1nc(-c2ccc(S(=O)(=O)N3CCN(C4c5ccccc5-c5ccccc54)CC3)s2)cs1	10.6%	-28.8%	56.2µM*	?	-3.1%	-12.2%
CC[C@H](CO)NCCN[C@@H](CC)CO	?	.	26.6%[21.5 µM]	.	.	.
CCOC(=O)CSc1nc2c(sc(=S)n2-c2ccccc2)c(=O)n1-c1ccc(OC)cc1OC	31.6µM*	-34.5%	1.58µM*	?	4.74µM*	?
Cc1ccccc1OCC(=O)OCC(=O)Nc1ncc(Cl)c(C)c1Cl	.	56.2µM*	14.7%[2.33 µM]	4.8%	-25.9%	?
C[C@H]1c2cccc(O)c2C(=O)C2C(=O)C3(O)C(=O)C(C(N)=O)C(=O)[C@@H](N(C)C)[C@@H]3[C@@H](O)[C@@H]21 (some centres not stated)	.	.	.	36.4%	-5.5%	12.6µM*
O=C1/C(=C\c2ccc(O)cc2)SC(=S)N1/N=C/c1ccc(O)cc1	-0.2%	?	.	-8.4%	53.3%	-31.7%
COc1ccccc1NS(=O)(=O)c1cc(NC(=O)COc2ccccc2F)ccc1N1CCOCC1	.	.	.	17.8µM*	23.8µM*	-19.4%
Cn1ccc(/C=N/N=C2/NC(=O)CS2)n1	?	-19.7%	10µM*	38.6%	1.4%	-0.7%
O=C(NCc1ccco1)c1cccc2c1C(=O)c1ccc(/C=C/c3ccccc3)cc1S2(=O)=O	.	.	.	?	?	39.8µM*
CN(Cc1ccc2c(c1)CCCN2C)C(=O)[C@H]1O[C@@H](n2ccc(=O)[nH]c2=O)[C@H](O)[C@@H]1O	.	.	.	.	-12.3%	.
O=C(O)C1CCNCC1	.	.	-14.9%[59 µM]	.	.	.
Cc1cc(C(F)(F)F)nc(SCC(=O)NC2=NC(=O)C(C)S2)n1 (configuration not stated)	-42.3%	5.0%	?	4.4%	?	-24.7%
COc1ccccc1-c1nc(-c2ccc(Br)o2)no1	-6.1%	-12.0%	50.1µM*!	63.5%	4.6%	13.4%
O=C(N/N=C/c1cccc2nccnc12)c1ccccc1O	?	28.2µM*	13.2%	60.9%	0.3%	-13.2%[11.4 µM]
CN=c1scc(-c2ccc(Cl)cc2)n1C	11.9%	7.1%	17.7%[59 µM]	2.6%	-11.8%	-1.9%
COc1ccc(-c2cc(NCc3ccc(C)cc3)n3cnnc3n2)cc1	.	-9.6%	-53.0%[59 µM]	19.0%	.	-24.2%
CCOc1ccc(C(=O)CCN2CCCCC2)cc1	-2.7%	38.9%	8.91µM*	53.3%	?	4.7%
O=C(COC(=O)c1ccc(O)cc1O)Nc1ccc2ccccc2c1	.	8.2%	17.0%[12.7 µM]	20.1%	-3.1%	-21.6%
